The nature of assay [1]: Nuclear factor erythroid 2-related factor 2/antioxidant responsive element (Nrf2/ARE) small molecule agonists: qHTS cell viability counter screen in human keratinocytes (AID 1919968; active = well fitted curve in the direction sought with a large enough effect in the repeat runs; an effect the other way counts as inactive or inconclusive; note: nearly all actives have a fitted effect of over 55% in size; note: potency is the fitted concentration of half-maximal effect). The procedure, abridged:
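HaCaT ARE reporter line, 1,500 cells/well; 5 h settle, 37 C/5% CO2; cpd in DMSO pinned; 23 h exposure; CellTiter-Fluor, 1 h; fluorescence.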
In general terms: qHTS replaces the single test concentration by a dilution series.

A short description of assay [2]: Nuclear factor erythroid 2-related factor 2/antioxidant responsive element (Nrf2/ARE) small molecule agonists: luciferase reporter gene qHTS assay in human keratinocytes (AID 1919969). Note: nearly all actives have a fitted effect of over 35% in size. Note: potency is the fitted concentration of half-maximal effect. Background: In a reporter assay the amount or activity of a reporter protein is the signal.
In assay [3] the target is Gonadotropin-releasing hormone receptor (Homo sapiens) (UniProt P30968). Kind of assay: Human gonadotropin-releasing hormone receptor (GnRHR) small molecule agonists, calcium flux assay in GnRHR-HEK293 cells (AID 1920063). Note: nearly all actives have a fitted effect of over 35% in size. The procedure, abridged:
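GnRHR-HEK293, 1500 cells/well, 18 h 37 C/5% CO2; Ca dye 1 h 37 C; cpd pinned (DMSO), agonist mode; kinetic FL 480/540, 3 min, 1 s reads; 15 conc, n=3.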
For orientation: Calcium assays in cells follow changes in intracellular calcium, usually with a dye or a luminescent sensor.

Assay [4] deals with KiSS-1 receptor (Homo sapiens) (UniProt Q969F8). Put plainly: Human kisspeptin (KISS1R) small molecule agonists, calcium flux assay in KISS1R-HEK293 cells (AID 1920064; active = well fitted curve in the direction sought with a large enough effect in the repeat runs; an effect the other way counts as inactive or inconclusive). In a few lines: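 Stable human KISS1R HEK293 line; 18 h plating, 37 C/5% CO2; calcium dye 1 h 37 C; compound pin transfer; kinetic fluorescence Ex/Em 480/540, 3 min.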
Assay [5] in a line: G protein-coupled receptor (GPCR) small molecule agonists, calcium flux assay: HEK293 wild type cell line counter screen (AID 1920065). The procedure, abridged:
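Kinetic fluorescence at Ex/Em 480/540, recorded every second over 3 min, served as the read-out after compound addition. Each compound was tested at 15 concentrations in triplicate on cells pre-loaded with calcium dye for 1 h.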

A short description of assay [6]: p53 small molecule agonists, cell-based qHTS assay with human liver microsomes (AID 1963577).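 Note: p53 response element beta-lactamase reporter cells with liver microsomes plus NADPH.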 In a few lines: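 With metabolic activation: human liver microsomes (0.5 mg/mL final) plus NADPH (0.5 mg/mL final) added alongside compounds to p53RE-bla cells; 16 h 37 C exposure; beta-lactamase read by LiveBLAzer fluorescence.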
Assay [7] can be described thus: p53 small molecule agonists, cell-based qHTS assay with rat liver microsomes (AID 1963578). In a few lines:
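Metabolic activation by rat liver microsomes and NADPH, each 0.5 mg/mL final, added right after compounds to p53RE-bla reporter cells (4,000/well, plated 5 h earlier). 16 h at 37 C, then LiveBLAzer substrate for 2 h at room temperature in the dark; fluorescence read-out.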

The nature of assay [8]: p53 small molecule agonists, cell-based qHTS assay with human liver microsomes: qHTS cell viability counter screen (AID 1963579). Note: nearly all actives have a fitted effect of over 45% in size. The procedure, abridged: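 Metabolic activation used human liver microsomes and NADPH, both 0.5 mg/mL final, over 16 hours at 37 C on p53RE-bla cells (4,000/well). Cytotoxicity measured by CellTiter-Glo luminescence, 30 min at room temperature.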

Assay [9] can be described thus: p53 small molecule agonists, cell-based qHTS assay with rat liver microsomes: qHTS cell viability counter screen (AID 1963580). Note: nearly all actives have a fitted effect of over 45% in size. The procedure, abridged:
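p53RE-bla HCT-116 cells (4,000/well) rested 5 h at 37 C, then given Tox21 compounds in DMSO with rat liver microsomes (0.5 mg/mL final) plus NADPH (0.5 mg/mL final) for 16 h at 37 C. Viability read by CellTiter-Glo luminescence after 30 min at room temperature.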

Assay [10] can be described thus: p53 small molecule agonists, cell-based qHTS assay: qHTS cell viability counter screen (AID 1963581). Note: nearly all actives have a fitted effect of over 45% in size. In a few lines: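 HCT-116 p53RE-bla cells, 4,000/well, plated 5 h before compound pin transfer; 16 h at 37 C; bla substrate 2 h RT; then CellTiter-Glo, 30 min RT, luminescence.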
A short description of assay [11]: p53 small molecule agonists, cell-based qHTS assay (AID 1963582; active = well fitted activation curve with a large enough effect in the signal ratio in the repeat runs, not every such curve was filed as active; the % refers to the signal ratio). The procedure, abridged: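 Reporter line: p53RE-bla. Pre-incubation 5 h, 37 C, 5% CO2; compound (DMSO, pin tool) 16 h, 37 C; B/G FRET substrate 2 h RT; fluorescence intensity read.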
Assay [12] deals with Muscarinic acetylcholine receptor M1 (Homo sapiens) (UniProt P11229). Kind of assay: Cholinergic receptor muscarinic 1 (CHRM1) small molecule agonists, cell-based qHTS assay (AID 1963589). Note: nearly all actives have a fitted effect of over 35% in size. The procedure, abridged:
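Human M1 in stable CHO line; 18 h plating, 1 h dye load 37 C; cpd added (agonist mode); Ca2+ fluorescence kinetic read, 1 s intervals; 15 conc, 3 runs.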

Assay [13] deals with Beta-2 adrenergic receptor (Homo sapiens) (UniProt P07550). Kind of assay: Adrenergic beta2 receptor (ADRB2) small molecule agonists, cell-based qHTS assay (AID 1963593).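 Note: CHO cells stably overexpressing human ADRB2.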 In a few lines:
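CHO cells stably over-expressing ADRB2 were plated overnight at 37C, then dosed with compounds plus a stimulation mix containing 100uM IBMX and 25uM Ro-20-1724 for 0.5hr at room temperature. cAMP was measured by HTRF competition, 1hr.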

Assay [14] deals with D(2) dopamine receptor (Homo sapiens) (UniProt P14416). Put plainly: Dopamine D2 receptor (DRD2) small molecule agonists, cell-based qHTS assay (AID 1963594). Note: nearly all actives have a fitted effect of over 35% in size. The procedure, abridged:
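HEK293 cells stably expressing DRD2 were cultured 24 h at 37 C, then given Ro20-1724 (0.1 mM final) and compounds for 10 min at room temperature. NKH477 (200nM) was then added for 30 min. cAMP was read by HTRF.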

For assay [15] the target is unchanged. Put plainly: Dopamine D2 receptor (DRD2) small molecule antagonists, cell-based qHTS assay (AID 1963595; active = well fitted inhibition curve with a large enough effect in the signal ratio in the repeat runs, with a control signal flat; the % refers to the signal ratio). In a few lines:
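Human DRD2 antagonist qHTS measuring cAMP by HTRF. The cells are exposed to compound for 10 min, then to NKH477 (200 nM) and quinpirole (12 nM) for 30 min at RT, with Ro20-1724 (0.1 mM) present throughout.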

The nature of assay [16]: cAMP Responsive Elements (CRE) small molecule agonists, cell-based qHTS assay (AID 1963590). The procedure, abridged:
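HEK 293T CRE-bla, 2,000 cells/well, 18 h preincubation 37 C/5% CO2; cpds (DMSO) pinned, 3 h; LiveBLAzer B/G FRET substrate, 2 h RT.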

Assay [17] can be described thus: cAMP Responsive Elements (CRE) small molecule antagonists, cell-based qHTS assay (AID 1963591; active = well fitted inhibition curve with a large enough effect in the signal ratio in the repeat runs, not every such curve was filed as active; the % refers to the signal ratio). In a few lines:
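Beta-lactamase reporter read by FRET substrate (LiveBLAzer B/G) after 2 h at room temperature. CRE-bla HEK293T cells had received compound plus 0.25 uM (final) NKH477 for 3 h at 37 °C.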

Assay [18] has as its target Beta-2 adrenergic receptor (Homo sapiens) (UniProt P07550). Kind of assay: Adrenergic beta2 receptor (ADRB2) small molecule antagonists, cell-based qHTS assay (AID 1963592). Note: series mostly up to about 92 µM; nearly all actives have a fitted effect of over 50% in size. In a few lines: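 Cells (CHO, stable ADRB2 overexpression) incubated 18-20hr at 37C; compounds added from DMSO; agonist mix (1nM isoproterenol, 100uM IBMX, 25uM Ro-20-1724) added; 0.5hr RT; d2-cAMP and anti-cAMP-cryptate added; 1hr RT; 665/615 nm read.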

Assay [19] concerns the target Muscarinic acetylcholine receptor M1 (Homo sapiens) (UniProt P11229). Put plainly: Cholinergic receptor muscarinic 1 (CHRM1) small molecule antagonists, cell-based qHTS assay (AID 1963588). Note: nearly all actives have a fitted effect of over 40% in size. In a few lines:
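CHRM1-CHO calcium-flux assay, antagonist mode. Cells were seeded 18 h, dye-loaded 1 h at 37 C and given compound for 5 min at RT, then acetylcholine was added at 50nM. FDSS fluorescence was read 3 min; 15 concentrations, three runs.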

Assay [20] addresses 5-hydroxytryptamine receptor 2A (Homo sapiens) (UniProt P28223). Put plainly: 5-hydroxytryptamine receptor 2A (HTR2A) small molecule agonists, cell-based qHTS assay (AID 1963587). Note: nearly all actives have a fitted effect of over 30% in size. In a few lines:
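HTR2A-CHO cells, plated 18 h at 37 C/5% CO2, dye-loaded 1 h at 37 C; compounds in DMSO added by pin tool (agonist mode). Intracellular calcium flux read as kinetic fluorescence on FDSS over 2 min at 1 s intervals.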

Unmarked numbers belong to inactive results. Inconclusive results are not listed. Calls of active or inactive are those of the source. Unless noted, calls come from the whole dose curve.

The values below come from PubChem BioAssay (Tox21).

Sequence of Beta-2 adrenergic receptor (Homo sapiens) (P07550 whole entry, looked up): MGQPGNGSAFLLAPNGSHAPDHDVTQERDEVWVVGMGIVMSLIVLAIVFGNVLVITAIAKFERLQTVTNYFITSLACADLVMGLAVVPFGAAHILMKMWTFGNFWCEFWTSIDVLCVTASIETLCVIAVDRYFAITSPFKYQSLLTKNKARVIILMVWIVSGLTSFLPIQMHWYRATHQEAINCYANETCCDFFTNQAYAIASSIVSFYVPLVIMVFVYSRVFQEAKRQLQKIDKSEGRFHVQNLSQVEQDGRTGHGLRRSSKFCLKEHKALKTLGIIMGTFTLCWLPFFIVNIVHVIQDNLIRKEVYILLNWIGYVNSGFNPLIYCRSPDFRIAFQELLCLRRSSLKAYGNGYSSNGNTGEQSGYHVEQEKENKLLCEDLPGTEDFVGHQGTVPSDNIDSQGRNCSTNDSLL
Sequence of Muscarinic acetylcholine receptor M1 (Homo sapiens) (P11229 whole entry, looked up): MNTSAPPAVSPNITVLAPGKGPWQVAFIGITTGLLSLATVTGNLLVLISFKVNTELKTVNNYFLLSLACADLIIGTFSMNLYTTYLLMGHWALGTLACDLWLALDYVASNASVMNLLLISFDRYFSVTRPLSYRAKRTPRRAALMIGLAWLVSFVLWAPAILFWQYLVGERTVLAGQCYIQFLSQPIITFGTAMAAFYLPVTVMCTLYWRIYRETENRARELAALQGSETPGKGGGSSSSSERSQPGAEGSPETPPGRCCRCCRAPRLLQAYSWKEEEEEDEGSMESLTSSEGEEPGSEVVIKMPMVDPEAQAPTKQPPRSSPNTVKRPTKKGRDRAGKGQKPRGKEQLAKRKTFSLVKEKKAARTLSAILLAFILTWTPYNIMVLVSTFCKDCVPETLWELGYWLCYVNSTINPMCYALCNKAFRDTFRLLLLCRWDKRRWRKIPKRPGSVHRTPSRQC
Sequence of D(2) dopamine receptor (Homo sapiens) (P14416 whole entry, looked up): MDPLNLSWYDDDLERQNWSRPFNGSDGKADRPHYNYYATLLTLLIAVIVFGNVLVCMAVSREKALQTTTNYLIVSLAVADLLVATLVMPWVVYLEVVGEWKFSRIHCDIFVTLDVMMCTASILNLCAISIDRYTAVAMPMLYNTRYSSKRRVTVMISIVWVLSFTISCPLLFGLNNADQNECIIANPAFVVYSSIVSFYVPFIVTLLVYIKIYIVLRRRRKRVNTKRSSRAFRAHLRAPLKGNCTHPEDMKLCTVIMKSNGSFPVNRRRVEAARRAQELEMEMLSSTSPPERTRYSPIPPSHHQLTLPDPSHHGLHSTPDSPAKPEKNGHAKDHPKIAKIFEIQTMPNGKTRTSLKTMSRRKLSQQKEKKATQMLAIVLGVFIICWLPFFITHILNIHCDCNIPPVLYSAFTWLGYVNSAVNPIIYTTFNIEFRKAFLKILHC
Sequence of KiSS-1 receptor (Homo sapiens) (Q969F8 whole entry, looked up): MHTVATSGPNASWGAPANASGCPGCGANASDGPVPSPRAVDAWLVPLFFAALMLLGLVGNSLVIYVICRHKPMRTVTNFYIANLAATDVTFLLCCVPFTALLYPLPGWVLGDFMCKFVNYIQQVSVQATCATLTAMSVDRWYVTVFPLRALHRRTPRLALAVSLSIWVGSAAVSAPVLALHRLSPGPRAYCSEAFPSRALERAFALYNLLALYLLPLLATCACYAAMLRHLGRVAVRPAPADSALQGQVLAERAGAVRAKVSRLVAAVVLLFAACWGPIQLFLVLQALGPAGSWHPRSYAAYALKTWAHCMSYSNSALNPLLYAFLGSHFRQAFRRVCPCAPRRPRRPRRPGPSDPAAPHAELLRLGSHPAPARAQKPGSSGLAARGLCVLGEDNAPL
Sequence of Gonadotropin-releasing hormone receptor (Homo sapiens) (P30968 whole entry, looked up): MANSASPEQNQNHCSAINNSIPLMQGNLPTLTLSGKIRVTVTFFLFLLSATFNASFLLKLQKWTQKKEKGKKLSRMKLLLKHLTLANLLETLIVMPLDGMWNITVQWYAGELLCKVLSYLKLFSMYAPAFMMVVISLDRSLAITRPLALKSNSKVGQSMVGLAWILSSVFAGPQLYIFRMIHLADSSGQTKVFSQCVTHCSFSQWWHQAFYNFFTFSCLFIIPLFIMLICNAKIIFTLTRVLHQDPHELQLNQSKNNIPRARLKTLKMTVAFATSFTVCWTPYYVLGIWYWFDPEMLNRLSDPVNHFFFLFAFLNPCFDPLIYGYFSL
Sequence of 5-hydroxytryptamine receptor 2A (Homo sapiens) (P28223 whole entry, looked up): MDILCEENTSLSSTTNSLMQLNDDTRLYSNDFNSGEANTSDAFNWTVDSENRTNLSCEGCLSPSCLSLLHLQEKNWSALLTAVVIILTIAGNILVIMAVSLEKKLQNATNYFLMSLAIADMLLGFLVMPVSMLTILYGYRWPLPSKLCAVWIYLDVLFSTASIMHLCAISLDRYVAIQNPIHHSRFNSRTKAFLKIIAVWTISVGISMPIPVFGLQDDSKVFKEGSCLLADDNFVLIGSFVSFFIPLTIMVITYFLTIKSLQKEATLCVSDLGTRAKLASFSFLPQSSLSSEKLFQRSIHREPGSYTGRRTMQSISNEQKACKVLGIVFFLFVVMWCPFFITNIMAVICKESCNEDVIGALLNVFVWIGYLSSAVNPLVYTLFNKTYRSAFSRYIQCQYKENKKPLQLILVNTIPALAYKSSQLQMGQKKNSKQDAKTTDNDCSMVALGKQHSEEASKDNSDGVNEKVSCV

On to `C=CC(=O)OCCOC(=O)CCC(=O)O`, for which the Potency entry in assay [1], in [3], in assay [6], in assay [7], in assay [8] and in [9] was “inactive” throughout. For the same compound, the Potency entry in [10], in [11], in assay [12], in [13], in [14] and in assay [15] was “inactive” in each case. In addition, the Potency in assay [2] is 61.1 µM (active). For the same compound, the outcome in [4] and in [5] was inactive.
`C[N+]1(C)CCCC(OC(=O)C(O)(c2ccccc2)c2ccccc2)C1` (configuration not stated): the Potency entry in assay [1], in assay [2], in assay [3], in assay [6], in assay [7] and in assay [8] was “inactive” each time. Moreover, the Potency entry in [9], in assay [10], in [11], in [12], in assay [16] and in assay [17] was “inactive” throughout. Further, the Potency result in assay [18], in assay [13], in [14] and in [15] was “inactive” each time. In addition, the outcome in assay [4] and in [5] was inactive.
As to `CCCCCCCCN`, the Potency entry in [1], in assay [2], in [3], in assay [6], in [7] and in [8] was “inactive” in each case. Moreover, the Potency entry in [9], in assay [10], in [11], in assay [19], in [12] and in assay [16] was “inactive” throughout. Also, the Potency result in assay [17], in [18] and in assay [14] was “inactive” each time. Besides, the result in assay [4] and in assay [5] was inactive.
Take `Cc1ccc2c(c1)C(=O)c1ccccc1C2=O`: the Potency entry in assay [1], in [3], in assay [6], in [7], in [8] and in assay [9] was “inactive” throughout. For the same compound, the Potency result in [10], in assay [11], in assay [19], in [12], in assay [18] and in assay [13] was “inactive” each time. Besides, the Potency result in assay [14] and in assay [15] was “inactive” each time. For the same compound, the Potency in [2] is 2.72 µM (active). Also, the result in assay [4] and in assay [5] was inactive.
As for `Cc1nc(C)nc(N2C[C@@H](C)N(c3ccnc([C@@H](C)O)n3)[C@@H](C)C2)n1`, the Potency result in [1], in [2], in assay [3], in assay [6], in assay [7] and in assay [8] was “inactive” each time. Moreover, the Potency entry in [9], in assay [10], in assay [11], in assay [12], in assay [18] and in assay [14] was “inactive” each time. The Potency entry in assay [15] is “inactive”. For the same compound, the outcome in assay [4] and in assay [5] was inactive.
In the case of `CCOC(=O)COC(=O)c1ccccc1C(=O)OCC`, the Potency result in assay [1], in assay [2], in assay [3], in [6], in assay [7] and in assay [8] was “inactive” throughout. Further, the Potency entry in [9], in assay [10], in assay [11], in assay [20], in assay [18] and in assay [14] was “inactive” in each case. In addition, the Potency entry in assay [15] was “inactive”. The outcome in assay [4] and in [5] was inactive.
With `COc1cc(S(=O)(=O)O)c(C)cc1N=Nc1c(O)ccc2cc(S(=O)(=O)O)ccc12`, the Potency in [1] is 24.3 µM (active). Also, the Potency result in assay [2], in assay [3], in [6], in [7], in [8] and in assay [9] was “inactive” in each case. Moreover, the Potency result in assay [10], in assay [11], in assay [19], in [12], in [16] and in assay [17] was “inactive” in each case. Moreover, the result in assay [4] and in [5] was inactive.
